PubChem BioAssay
Active and inactive are the calls of the source.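 The calls were made as follows: active = normalized viability below 100% at a tested concentration; inactive = the rest.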

Assay: drug combination growth inhibition, ovarian cancer – cell-based, oncology-focused library, rucaparib conditional, profiling panel (AID 1508598)
Settings: patient-derived ovarian cancer cells, CellTiter-Glo viability, 144 h; at 0.00122 µM; OCI-C5x cells; without rucaparib; active compounds read low

Row | Structure (SMILES) | viability
1 | CNC(=O)c1ccc(N2C(=S)N(c3ccc(C#N)c(C(F)(F)F)c3)C(=O)C2(C)C)cc1F | 93.5% (active)
2 | Cn1cncc1[C@@](N)(c1ccc(Cl)cc1)c1ccc2c(c1)c(-c1cccc(Cl)c1)cc(=O)n2C | 111% (inactive)
3 | O=C(O)c1ccc2c(c1)nc(Nc1cccc(Cl)c1)c1ccncc12 | 130% (inactive)
4 | CC(C)C[C@H](NC(=O)CNC(=O)c1cc(Cl)ccc1Cl)B(O)O | 130% (inactive)
5 | CC1(C)CCC(c2ccc(Cl)cc2)=C(CN2CCN(c3ccc(C(=O)NS(=O)(=O)c4ccc(N[C@H](CCN5CCOCC5)CSc5ccccc5)c(S(=O)(=O)C(F)(F)F)c4)cc3)CC2)C1 | 34.9% (active)
6 | C#Cc1cccc(Nc2ncnc3cc(OCCOC)c(OCCO)cc23)c1 | 143% (inactive)
7 | CC(C)CC(=O)Nc1n[nH]c2c1CN(C(=O)C1CCN(C)CC1)C2(C)C | 125% (inactive)
8 | C=CCn1c(=O)c2cnc(Nc3ccc(N4CCN(C)CC4)cc3)nc2n1-c1cccc(C(C)(C)O)n1 | 109% (inactive)
9 | O=C(O)[C@H](Cc1c[nH]c2ccccc12)N1C(=O)c2ccccc2C1=O | 108% (inactive)
10 | O=C(NC1CCNCC1)c1[nH]ncc1NC(=O)c1c(Cl)cccc1Cl | 113% (inactive)
11 | CC(C)C[C@H](NC(=O)CNC(=O)c1cc(Cl)ccc1Cl)B1OC(=O)CC(CC(=O)O)(C(=O)O)O1 (some centres not stated) | 123% (inactive)

Same assay, conditions: patient-derived ovarian cancer cells, CellTiter-Glo viability, 144 h; at 0.00122 µM; OCI-P5x cells; with rucaparib 20 µM; active compounds read low; 100% = cells with rucaparib alone

Row | Structure (SMILES) | viability
12 | CNC(=O)c1ccc(N2C(=S)N(c3ccc(C#N)c(C(F)(F)F)c3)C(=O)C2(C)C)cc1F | 91.6% (active)
13 | Cn1cncc1[C@@](N)(c1ccc(Cl)cc1)c1ccc2c(c1)c(-c1cccc(Cl)c1)cc(=O)n2C | 103% (inactive)
14 | O=C(O)c1ccc2c(c1)nc(Nc1cccc(Cl)c1)c1ccncc12 | 98.4% (active)
15 | CC(C)C[C@H](NC(=O)CNC(=O)c1cc(Cl)ccc1Cl)B(O)O | 106% (inactive)
16 | CC1(C)CCC(c2ccc(Cl)cc2)=C(CN2CCN(c3ccc(C(=O)NS(=O)(=O)c4ccc(N[C@H](CCN5CCOCC5)CSc5ccccc5)c(S(=O)(=O)C(F)(F)F)c4)cc3)CC2)C1 | 118% (inactive)
17 | C#Cc1cccc(Nc2ncnc3cc(OCCOC)c(OCCO)cc23)c1 | 109% (inactive)
18 | CC(C)CC(=O)Nc1n[nH]c2c1CN(C(=O)C1CCN(C)CC1)C2(C)C | 101% (inactive)
19 | C=CCn1c(=O)c2cnc(Nc3ccc(N4CCN(C)CC4)cc3)nc2n1-c1cccc(C(C)(C)O)n1 | 102% (inactive)
20 | O=C(O)[C@H](Cc1c[nH]c2ccccc12)N1C(=O)c2ccccc2C1=O | 92% (active)
21 | O=C(NC1CCNCC1)c1[nH]ncc1NC(=O)c1c(Cl)cccc1Cl | 95.9% (active)
22 | CC(C)C[C@H](NC(=O)CNC(=O)c1cc(Cl)ccc1Cl)B1OC(=O)CC(CC(=O)O)(C(=O)O)O1 (some centres not stated) | 111% (inactive)
